# Earlier results in PubChem BioAssay AID977611.
# In all, about 3,900 compounds went through this assay and about 3,900 (100%) were called active. The limit is not given here; nearly all actives have Kd up to about 4200 µM. So high a share suggests a set chosen from earlier hits. The list shows a part of the results. Starred links: 1 amine or outer side, 2 acyl side, 3 side chain; linkers in the order of their positions; H or OH if unused. *1 amine or outer side, *2 acyl side, *3 side chain or, on linkers, in order; H or OH if unused. Positions of bridges follow the written chain, without caps; N, C: chain ends. Where a SMILES comes first, the peptide text is derived from it. Non-standard residues stand in square brackets, D forms with d. Square brackets hold non-standard residues; d marks the D form. Residues, ends and D or L forms follow the SMILES beside them. Peptide text beside a SMILES is read from it. [ ]: non-standard residue; d: D form. Thr(P(OH)3+) = C[C@@H](O[P+](O)(O)O)[C@H](N)C(=O)O; X1 = C[C@](CCCCCC=[*:3])(N[*:1])C(=O)[*:2]; X2 = C[C@@](CCCCC=[*:3])(N[*:1])C(=O)[*:2]; Orn(CH(NH2)2) = NC(N)NCCC[C@H](N)C(=O)O; R8 = C=CCCCCCC[C@@](C)(N)C(=O)O; S5 = C=CCCC[C@](C)(N)C(=O)O; Abu = CC[C@H](N)C(=O)O
# Test: PubChem AID 977611
# Settings: PDB protein-ligand complexes, literature Kd
compound,measurement,setting,value
H-SYGHLSIG-OH,Kd,"protein: MALTOSE-BINDING PERIPLASMIC PROTEIN, SUPPRESSOR OF FUSED HOMOLOG (W61D, L62S, G63F, P453A, K457A mutation), PDB entry 4blb",4.47 µM (active)
H-GSYGHLSIGT-OH,Kd,"protein: Sufu, PDB entry 4kmd",3.86 µM (active)
OS(O)(O)CCNC1CCCCC1,Kd,"protein: Interleukin-13 receptor subunit alpha-1, PDB entry 4hwb",0.00057 µM (active)
C[C@H](N)C(=O)N[C@@H](CCCNC(N)N)C(=O)N[C@H](C(=O)N[C@@H](CCCC[N+](C)(C)C)C(=O)N[C@@H](CCC(N)=O)C(=O)N[C@H](C(=O)N[C@@H](C)C(=O)N[C@@H](CCCNC(N)N)C(=O)N[C@@H](CCCCN)C(=O)N[C@@H](CO)C(=O)N[C@H](C(=O)NCC(=O)NCC(=O)N[C@@H](CCCCN)C(=O)N[C@@H](C)C(=O)O)[C@@H](C)O)[C@@H](C)O)[C@@H](C)O,Kd,"protein: bromodomain PHD finger transcription factor, PDB entry 2fuu",2.7 µM (active)
CC(=O)NCCCC[C@H](NC(=O)[C@H](CCCNC(N)N)NC(=O)[C@H](C)NC(=O)[C@@H](NC(=O)[C@H](CCC(N)=O)NC(=O)[C@H](CCCCN)NC(=O)[C@@H](NC(=O)[C@H](CCCNC(N)N)NC(=O)[C@H](C)N)[C@@H](C)O)[C@@H](C)O)C(=O)N[C@@H](CO)C(=O)N[C@H](C(=O)NCC(=O)NCC(=O)N[C@@H](CCCCN)C(=O)N[C@@H](C)C(=O)O)[C@@H](C)O,Kd,"protein: Histone acetyltransferase PCAF, PDB entry 2rnw",1050 µM (active)
O=C(O)c1ccc2cc[nH]c2c1,Kd,"protein: Protease (Q7K, L33I, L63I, C67A, C95A mutation), PDB entry 4ej8",4.1 µM (active)
CSCC[C@H](NC(=O)[C@H](C)N)C(=O)N[C@@H](CCCCN)C(=O)N[C@@H](CCCNC(N)N)C(=O)N[C@@H](Cc1cnc[nH]1)C(=O)NCC(=O)N[C@@H](CC(C)C)C(=O)N[C@@H](CC(=O)O)C(=O)N[C@@H](CC(N)=O)C(=O)N[C@@H](Cc1ccc(O)cc1)C(=O)N[C@@H](CCCNC(N)N)C(=O)NCC(=O)N[C@@H](Cc1ccc(O)cc1)C(=O)N[C@@H](CO)C(=O)O (H-AMK[Orn(CH(NH2)2)]HGLDNY[Orn(CH(NH2)2)]GYS-OH),Kd,"protein: I-Ag7, PDB entry 1f3j",6 µM (active)
H-AHGMLKLYYGLS-OH,Kd,"protein: Syntaxin-6, PDB entry 4j2c",5.6 µM (active)
CC(=O)N[C@H](C(=O)N[C@@H](CO)C(=O)N[C@@H](Cc1ccccc1)C(=O)N[C@]1(C)CCCCCC/C=C/CCC[C@@](C)(C(N)=O)NC(=O)[C@H](CC(C)C)NC(=O)[C@H](CC(C)C)NC(=O)[C@H](Cc2ccc(O)cc2)NC(=O)[C@H](Cc2c[nH]c3ccccc23)NC(=O)[C@H](Cc2ccc(O)cc2)NC(=O)[C@H](CCC(=O)O)NC1=O)[C@@H](C)O (Ac-TSF[R8]EYWYLL[S5]-NH2; staple (E) 4-11),Kd,"protein: E3 UBIQUITIN-PROTEIN LIGASE MDM2-M62A, PDB entry 4umn",0.0631 µM (active)
CC[C@H](N)C(=O)N[C@H](C(=O)N[C@@H](Cc1ccccc1)C(=O)N[C@]1(C)CCCCC/C=C/CCCC[C@@](C)(C(=O)N[C@@H](CCC(N)=O)C(=O)N[C@@H](CC(N)=O)C(=O)O)NC(=O)[C@H](CC(C)C)NC(=O)[C@H](CC(C)C)NC(=O)[C@H](CCCNC(N)N)NC(=O)[C@H](Cc2c[nH]c3ccccc23)NC(=O)[C@H](CC(C)C)NC(=O)[C@H](CC(N)=O)NC1=O)[C@@H](C)O (H-[Abu]TF[X1]NLW[Orn(CH(NH2)2)]LL[X2]QN-OH; staple (E) 4-11),Kd,"protein: E3 ubiquitin-protein ligase Mdm2, PDB entry 3v3b",0.055 µM (active)
CC(C)C[C@H](NC(=O)[C@]1(C)CCC/C=C\CCC[C@](C)(NC(=O)[C@H](CCCNC(N)N)NC(=O)[C@H](CO)NC(=O)[C@H](Cc2ccc(O)cc2)NC(=O)[C@H](CCCNC(N)N)NC(=O)[C@H](CCCCN)NC(=O)[C@@H](N)CCCCN)C(=O)N[C@@H](CCC(N)=O)C(=O)N[C@@H](CC(C)C)C(=O)N[C@@H](CC(C)C)C(=O)N1)C(N)=O,Kd,"protein: EUKARYOTIC TRANSLATION INITIATION FACTOR 4E, PDB entry 4bea",0.005 µM (active)
COc1cc(-c2ccc3ncc(-c4cccc([C@@H](O)NCCN(C)C)c4)n3n2)ccc1O,Kd,"protein: Death-associated protein kinase 1 DAPK1, PDB entry 4txc",0.24 µM (active)
CC(C)C[C@H](NC(=O)[C@@H]1CCCN1C(=O)[C@@H]1CCCN1C(=O)[C@@H](NC(=O)[C@@H]1CCCN1C(=O)[C@H](CC(C)C)NC(=O)[C@@H](N)CC(C)C)[C@@H](C)O)C(=O)N[C@@H](CO)C(=O)N1CCC[C@H]1C(=O)N[C@@H](CO)C(=O)N[C@@H](CCCNC(N)N)C(=O)N[C@@H](CCCNC(N)N)C(=O)N[C@@H](CO)C(=O)NCC(=O)O (H-LLPTPPLSPS[Orn(CH(NH2)2)][Orn(CH(NH2)2)]SG-OH),Kd,"protein: Bin1C SH3 domain, PDB entry 1mv0",93.3 µM (active)
CC(C)C[C@H](NC(=O)CNC(=O)[C@H](CO)NC(=O)[C@@H]1CCCN1C(=O)[C@@H](N)CC(C)C)C(=O)N[C@@H](CC(C)C)C(=O)N[C@H](C(=O)N1CCC[C@H]1C(=O)N1CCC[C@H]1C(=O)N[C@@H](CCC(N)=O)C(=O)N[C@@H](CO[P+](O)(O)O)C(=O)NCC(=O)O)[C@H](C)O[P+](O)(O)O,Kd,"protein: Skp1-Fbw7, PDB entry 2ovq",0.07 µM (active)
CC(C)[C@H](NC(=O)[C@H](CCCCN)NC(=O)[C@H](CCCNC(N)N)NC(=O)[C@H](CCCCN)NC(=O)[C@H](CCCCN)NC(=O)[C@H](CCCCN)NC(=O)[C@@H]1CCCN1C(=O)[C@@H]1CCCN1C(=O)[C@H](CO)NC(=O)CN)C(=O)NCC(=O)O (H-GSPPKKK[Orn(CH(NH2)2)]KVG-OH),Kd,"protein: IMPORTIN SUBUNIT ALPHA-1A, PDB entry 4b8o",0.004 µM (active)
CC(C)[C@H](NC(=O)[C@H](C)NC(=O)[C@@H](NC(=O)[C@@H](N)CCCCN)C(C)C)C(=O)N[C@H](C(=O)N[C@@H](CCCNC(N)N)C(=O)N[C@H](C(=O)N1CCC[C@H]1C(=O)N1CCC[C@H]1C(=O)N[C@@H](CCCCN)C(=O)O)[C@@H](C)O[P+](O)(O)O)C(C)C (H-KVAVV[Orn(CH(NH2)2)][Thr(P(OH)3+)]PPK-OH),Kd,"protein: anti-ptau heavy chain and anti-ptau light chain, PDB entry 4glr",0.00035 µM (active)
CC(C)[C@H](NC(=O)[C@H](CO)NC(=O)[C@@H](NC(=O)[C@@H](N)CCCCN)C(C)C)C(=O)N[C@H](C(=O)N[C@@H](CCCNC(N)N)C(=O)N[C@H](C(=O)N1CCC[C@H]1C(=O)N1CCC[C@H]1C(=O)N[C@@H](CCCCN)C(=O)N[C@@H](CO)C(=O)N1CCC[C@H]1C(=O)N[C@@H](CO)C(=O)O)[C@H](C)O[P+](O)(O)O)C(C)C (H-KVSVV[Orn(CH(NH2)2)][X1]PPKSPS-OH),Kd,"protein: Pin1 WWdomain, PDB entry 1i8h",29 µM (active)
CC(=O)N1CCC[C@H]1C(=O)N1CCC[C@H]1C(=O)NCC(=O)N1CCC[C@H]1C(=O)N1CCC[C@H]1C(=O)NCC(=O)N1CCC[C@H]1C(=O)N[C@H](C(=O)NCC(=O)N1CCC[C@H]1C(=O)N[C@@H](CCCNC(N)N)C(=O)NCC(=O)N1CCC[C@H]1C(=O)N1CCC[C@H]1C(=O)NCC(=O)N1CCC[C@H]1C(=O)N1CCC[C@H]1C(=O)O)[C@@H](C)O (Ac-PPGPPGPTGP[Orn(CH(NH2)2)]GPPGPP-OH),Kd,"protein: HSP47, PDB entry 3zha",1 µM (active)
